High-throughput results from PubChem.
Gli-Sufu antag: blocks Gli-Sufu signaling in a luciferase reporter; Sufu-KO-LIGHT fibroblasts, Gli luciferase reporter luminescence; inhibition, % at 5 µM; 340,000 tested, 0.74% active;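 active = inhibition above about 55%, limit read from the data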;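 also: 0% = DMSO-treated cells and 100% = wells with medium but no cells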
697 NFkB inh: inhibitors of the PMA/ionomycin-induced NF-kB reporter in 697 B cells. 697 B-cell NF-kB luciferase reporter, 16 h. inhibition, % at 4 µM. 330,000 tested, 0.33% active. AID 435022; in the data active = inhibition above about 35%
Beta apoptosis: beta cell apoptosis inhibition; INS-1E cytokine-induced death, ATP luminescence, 48 h; percent of positive-control rescue, neutral wells zero; protection from apoptosis, % (concentration not given with the values); 300,000 tested, 0.8% active;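 active = Every replicate reaches about 75%, or at least half do and their mean reaches it too, limit read from the data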;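 also: 0% = cytokine-treated negative control wells and 100% = positive control rescue; higher means more ATP so stronger rescue from cytokine killing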
Jurkat NFkB inh: lowers PMA/ionomycin-induced NF-kB signal in Jurkat cells. inhibition, % at 4 µM. 330,000 tested, 0.53% active. PMA/ionomycin-induced NF-kB luciferase reporter, luminescence; in the data active = inhibition above about 50%
Mdm2-MdmX inh: human Mdm2/MdmX binding inhibition; O15151+Q00987; SaOS-2 split-luciferase Mdm2/MdmX complementation, luminescence; inhibition, % at 8 µM; 330,000 tested, 3% active;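 active = inhibition of at least 50% at 8 µM in the primary screen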
Target sequence (O15151 whole entry, looked up): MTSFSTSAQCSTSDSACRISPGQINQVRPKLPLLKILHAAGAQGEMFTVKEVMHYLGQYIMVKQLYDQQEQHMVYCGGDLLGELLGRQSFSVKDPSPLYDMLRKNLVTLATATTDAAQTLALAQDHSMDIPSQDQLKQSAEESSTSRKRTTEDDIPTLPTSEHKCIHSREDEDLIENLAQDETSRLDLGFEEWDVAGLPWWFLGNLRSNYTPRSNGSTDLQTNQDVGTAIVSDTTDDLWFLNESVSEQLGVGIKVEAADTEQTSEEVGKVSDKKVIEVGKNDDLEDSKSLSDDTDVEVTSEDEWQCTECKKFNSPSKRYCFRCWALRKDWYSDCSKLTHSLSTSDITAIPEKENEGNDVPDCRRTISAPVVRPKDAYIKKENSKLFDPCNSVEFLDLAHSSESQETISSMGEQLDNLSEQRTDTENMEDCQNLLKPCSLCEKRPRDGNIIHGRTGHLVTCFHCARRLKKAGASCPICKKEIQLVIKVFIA
Target sequence (Q00987 whole entry, looked up): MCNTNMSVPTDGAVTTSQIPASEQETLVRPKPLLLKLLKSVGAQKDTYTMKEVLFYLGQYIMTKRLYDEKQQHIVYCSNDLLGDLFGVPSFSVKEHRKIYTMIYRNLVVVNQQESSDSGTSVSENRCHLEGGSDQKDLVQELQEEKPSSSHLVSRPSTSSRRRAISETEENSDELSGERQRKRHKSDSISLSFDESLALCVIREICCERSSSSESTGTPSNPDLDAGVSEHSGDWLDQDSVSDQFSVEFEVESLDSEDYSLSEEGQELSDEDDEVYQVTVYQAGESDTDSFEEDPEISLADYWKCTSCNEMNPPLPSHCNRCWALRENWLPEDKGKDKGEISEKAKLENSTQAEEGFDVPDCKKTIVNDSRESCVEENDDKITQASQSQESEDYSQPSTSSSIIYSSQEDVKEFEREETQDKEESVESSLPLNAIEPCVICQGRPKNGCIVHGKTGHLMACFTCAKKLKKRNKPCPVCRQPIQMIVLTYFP
Mdm2 MdmX conf: confirmation of human Mdm2/MdmX interaction inhibitors; inhibition, % at 8 µM; shares compounds with Mdm2-MdmX inh; 10,000 tested, 55% active; Mdm2-MdmX binding, luminescent assay; in the data active = inhibition above about 40%
FLuc counter: counter-screen for Mdm2/MdmX inhibitors: full-length luciferase; shares compounds with Mdm2-MdmX inh; SaOS-2 full-length luciferase counterscreen, luminescence; inhibition, % at 8 µM; 6,200 tested, 77% active; AID 504607;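 active = mean inhibition at 8 µM reaching about 37%, which flags the compound as non-specific, limit read from the data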;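 also: p53-null SaOS-2 cells with luciferase driven by a doxycycline-inducible promoter; compound on cells about two nights before reading with doxycycline added after day one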
* = called active by the depositor; . = no result given. The list is not random: actives were taken first. Their share in the collection is about 4%.

SMILES | Gli-Sufu antag | 697 NFkB inh | Beta apoptosis | Jurkat NFkB inh | Mdm2-MdmX inh | Mdm2 MdmX conf | FLuc counter
Cc1sc2ncn(CC(=O)NCCCC(=O)Nc3ccc(C(C)C)cc3)c(=O)c2c1C | 26.8 | -0.4 | 9.9 | -14.8 | 82.3* | 42.5* | 29.2
O=C(CCN1C(=O)/C(=C/c2ccc(F)cc2)SC1=S)N[C@@H](CO)Cc1ccccc1 | -0.4 | -16.2 | -44.6 | 7.6 | 82.1* | 60.9* | 37.3*
O=S(=O)(c1ccccc1)c1nnn2c1nc(NC1CCN(Cc3ccccc3)CC1)c1cc(Cl)ccc12 | 40.3 | -34.5 | 20.0 | -8.4 | 100.3* | 36.5 | 51.5*
CCOc1cc(-c2sc(Nc3ccc(CC)cc3)n[n+]2-c2ccccc2)ccc1OC | 14.2 | 6.6 | 1.8 | -2.3 | 21.4 | . | .
O=C(OC1CCOC1=O)c1ccc(CO)cc1 (centres undefined) | -10.3 | -3.4 | -4.5 | -13.4 | -18.8 | . | .
N#Cc1cc(Oc2cccc3cccnc23)c(-n2nnc3ccccc32)cc1C#N | . | -45.3 | 9.7 | 0.0 | 61.8* | 18.3 | .
Cc1ccc(-c2[nH]ncc2/C=N/n2c(COc3ccccc3)nc3ccccc3c2=O)cc1 | 1.7 | 9.5 | 41.4 | 19.4 | 82.4* | 45.6* | 55.9*
O=C(CN1C(=O)c2cccc3cccc(c23)C1=O)N1CCN(c2ccccn2)CC1 | -29.6 | 0.3 | -0.7 | 5.4 | 50.5* | -4.7 | .
O=C(C[C@H]1C/C=C\C[C@H](NC(=O)OCC2c3ccccc3-c3ccccc32)C(=O)OC[C@H](Cc2ccccc2)NC1=O)N[C@H](CO)Cc1ccccc1 | 49.5 | -0.9 | 16.8 | -10.5 | 49.1 | . | .
Cn1c(/C=C/c2cccc([N+](=O)[O-])c2)c([N+](=O)[O-])c(=O)n(C)c1=O | 23.0 | -12.3 | -20.4 | -12.2 | 84.0* | 52.2* | 42.9*
O=C(CN(C(=O)c1ccc(Cl)cc1)C1CCCCC1)Nc1ccc(Cl)c([N+](=O)[O-])c1 | 31.2 | 5.0 | 33.7 | 7.9 | 65.0* | 43.2* | 71.7*
O=C(N/N=C/c1c(O)n(-c2ccccc2Cl)c(=O)c2ccccc12)C1COc2ccccc2O1 (centres undefined) | 0.9 | -14.3 | 12.6 | 2.5 | 16.0 | . | .
Cc1ccc[n+](C(C)C(=O)c2ccc(Cl)cc2)c1 (centres undefined) | -12.0 | 1.1 | -3.7 | 0.5 | 18.6 | . | .
O=C(c1ccccc1)c1coc2c1C(=O)c1ccccc1C2=O | -6.4 | -3.4 | 67.1 | -36.2 | 45.2 | . | .
COc1cccc(NC(=O)Nc2nnc(CC(=O)NCc3ccccc3)s2)c1 | 2.1 | 29.1 | -8.6 | 10.7 | 55.6* | 51.2* | 35.1
COc1ccc(/C=N/NC(=O)CCC(=O)Nc2ccccc2)cc1OC | -1.6 | 16.1 | -1.0 | -4.3 | 5.8 | . | .
CCOC(=O)N1CCN(Cc2cc(Cl)c3cccnc3c2O)CC1 | 73.2* | -16.8 | 102.8* | 36.5 | 63.6* | 51.5* | 37.8*
Cc1ccc(CN2CCSc3ccc(C(=O)NCCCN4CCOCC4)cc32)cc1 | 18.6 | -28.0 | 9.7 | -6.4 | 29.8 | . | .
O=c1c(-c2nn[nH]n2)coc2ccc(Cl)cc12 | -5.2 | 4.9 | 2.3 | -3.6 | -10.4 | . | .
CC(OC(=O)Cn1[nH]c(=O)c2ccccc2c1=O)C(=O)Nc1ccc(Cl)cn1 (centres undefined) | 1.1 | 7.0 | 0.0 | 11.5 | 11.1 | . | .
CC(=O)c1c(C)[nH]c(C(=O)OCC(=O)Nc2cc(C(F)(F)F)ccc2N2CCOCC2)c1C | 0.3 | -2.2 | 7.1 | 13.5 | 51.1* | 31.8 | .
Cc1noc(C)c1C(=O)Nc1cc(S(=O)(=O)N2CCCCC2)ccc1N(C)C | 6.2 | -4.4 | . | 6.6 | -22.2 | . | .
COc1cc(SC#N)ccc1N=Cc1c(C)[nH]n(-c2ccc(C)c(C)c2)c1=O | -0.4 | 9.7 | 78.9* | -4.9 | 87.0* | 90.7* | 51.9*
CCC(NC(=O)COC(=O)C1CC2CCCC(C1)C2=O)c1ccc(Br)cc1 (centres undefined) | -2.7 | 18.1 | -1.8 | 17.8 | 13.7 | . | .
O=C(C1CCN(Cc2ccc(Cl)cc2)CC1)N1CCN(C(c2ccccc2)c2ccccc2)CC1 | 17.6 | -11.1 | 33.4 | 5.7 | 56.5* | 25.1 | .
SMILES | Gli-Sufu antag | 697 NFkB inh | Beta apoptosis | Jurkat NFkB inh | Mdm2-MdmX inh | Mdm2 MdmX conf | FLuc counter
CNS(=O)(=O)c1cn(CC(=O)NCc2cccc(OC)c2)cc1S(=O)(=O)NC | -11.8 | 8.8 | -2.8 | -0.9 | -9.2 | . | .
CCN1C(=NCc2ccc(OC)cc2)N[C@@H](c2ccccc2)C(C(=O)OC)=C1C | 2.1 | 10.0 | -9.1 | 9.9 | 15.7 | . | .
CC(C)N(C(=O)[C@H]1C[C@H](CC(=O)NCC23CC4CC(CC(C4)C2)C3)C(=O)N2CCc3c([nH]c4ccc(Cl)cc34)[C@]12C)C(C)C | 5.5 | 16.8 | . | . | 92.1* | 49.8* | 72.5*
COc1ccc2cc3c(N)nn(C(=O)C4CCC(C(C)(C)C)CC4)c3nc2c1 (centres undefined) | -28.5 | -27.5 | -26.6 | 18.1 | 93.6* | 87.6* | 11.2
CCOC(CNC(=O)c1nnc(Cc2cc(OC)c(OC)c(OC)c2)o1)OCC | -2.6 | 9.3 | -0.3 | -11.5 | 12.9 | . | .
COC(=O)[C@@]1(Cc2ccccc2)[C@H]2C(=O)N(Cc3ccccc3)C(=O)[C@H]2[C@H]2CN=C(SCc3ccc(C#N)cc3)N21 | 11.3 | -12.7 | . | . | 90.9* | 94.7* | 28.4
CCN1CCN(C(=O)Cn2ncc3c([nH]c4ccc(C)cc43)c2=O)CC1 | -7.8 | -13.3 | -4.1 | 7.5 | -14.9 | . | .
N#Cc1c(NC(=O)CSc2nnc(-c3ccncc3)n2CC2CCCO2)sc2c1CCCC2 (centres undefined) | 18.4 | -1.7 | 4.1 | -8.7 | 21.9 | . | .
Cc1nc(Nc2ccc(Cl)c(Cl)c2)sc1C(=O)Nc1ccccc1 | 19.8 | -1.6 | 86.4* | -6.6 | 52.1* | 5.7 | .
CCOc1cc(/C=N/N=C(N)N)ccc1OCc1ccc(Cl)cc1 | 2.7 | . | 15.8 | . | . | . | .
Cc1cc(NC(=O)CSc2nc3cc(Cl)ccc3c(=O)n2C(C)C)no1 | -0.7 | -5.3 | . | 12.3 | 55.6* | 19.6 | .
O=C(COC(=O)c1cc([N+](=O)[O-])ccc1N1CCOCC1)Nc1ccc(Cl)cn1 | -20.6 | -3.1 | 37.9 | 29.0 | 76.3* | 58.0* | 68.2*
Cc1ccc(NC(=O)Cc2ccc(-c3ccccc3)cc2)nc1 | -10.8 | -20.0 | -17.7 | 12.1 | 75.1* | 45.0* | 80.2*
Cc1cc(C)n(CC(=O)N2CCCC(N3CCN(c4ccc(F)cc4)CC3)C2)n1 (centres undefined) | -8.0 | 3.5 | -2.6 | -16.5 | 6.9 | . | .
COc1ccc(-c2oc3ccc(-c4ccc(OC)nc4)cc3c2C#CC2(O)CCCCC2)cc1 | -6.0 | -10.8 | 13.9 | -7.6 | 64.0* | 30.8 | .
CCn1c(CC(=O)Nc2ccc(C)c(Cl)c2)nnc1SCc1ccc(Cl)c(Cl)c1 | 2.2 | -37.5 | -1.9 | -11.4 | -6.8 | . | .
CC[C@]12c3[nH]c4cc(CCC(=O)N(C)C)ccc4c3CCN1C(=O)[C@@H](CC(=O)NCCCOC)C[C@@H]2C(=O)N1CCN(C(=O)c2ccco2)CC1 | -8.6 | -4.4 | . | . | 17.8 | . | .
CC(O)c1nc2ccccc2n1CCCc1ccccc1 (centres undefined) | 13.2 | -9.6 | -5.3 | -1.5 | -18.2 | . | .
CCC[C@H](CN[C@@H](CNC)[C@H](C)CC)NCCc1cc(C(F)(F)F)cc(C(F)(F)F)c1 | 14.9 | 20.1 | 17.4 | 34.8 | 97.0* | 100.2* | 52.0*
O=C(NNc1cc(C(F)(F)F)nc2ccccc12)Nc1cccc(Cl)c1 | -0.7 | 8.1 | 9.1 | 10.6 | 25.1 | . | .
CCCCCCSc1ccc([C@H]2N[C@@](CC(C)C)(C(=O)OC)[C@H]3C(=O)N(C)C(=O)[C@@H]23)cc1OC | -0.6 | 6.3 | 7.4 | 28.2 | 56.0* | 0.3 | .
